The panel holds about 83,000 compounds, 20% with a hit somewhere; the sample as a whole holds those more often.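 Negative percent growth values reflect cell death: -40 means 40% of the cells present at the start died, and -100 means all died.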 Calls of active or inactive are those of the source. The calls were made as follows: active = growth percent below 10; inactive = the rest.
Each molecule was assayed on DU-145 prostate (assay: NCI-60 one-dose screen, 48 h (100 = growth as untreated, 0 = no growth, -100 = all killed)). Settings: 10 µM unless noted.
In the case of COc1cccc2cc(-c3nc(C4CCC(C(=O)O)CC4)n4ncnc(N)c34)[nH]c12 (centres undefined), the growth is reported as 19.2% (inactive). CNC(=O)c1cc(Oc2ccc3nc(NC(=O)Nc4ccc(Cl)c(C(F)(F)F)c4)sc3c2)ccn1 was tested, and the growth was 19.2% (inactive). For C[C@@H](Oc1cc(-n2cnc3ccc(CN4CCN(C)CC4)cc32)sc1C(N)=O)c1ccccc1C(F)(F)F, the growth was 2.67% (active). Oc1ccc(C(c2ccc(O)cc2)C(Cl)(Cl)Cl)cc1 was tested, and the growth was 109% (inactive). With C[C@H](NC(=O)c1c(N)nn2cccnc12)c1cc2cccc(C#Cc3cnn(C)c3)c2c(=O)n1-c1ccccc1 the growth was 34.6% (inactive). With COc1cc(CCc2cc(NC(=O)c3ccc(N4C[C@@H](C)N[C@@H](C)C4)cc3)n[nH]2)cc(OC)c1 the growth was 37.7% (inactive). In the case of CNC(=O)CN1CCC(Oc2cc3c(Nc4cccc(Cl)c4F)ncnc3cc2OC)CC1, the growth is reported as 44.9% (inactive). With Cc1oc2c(C(=O)N/N=C\c3ccc(O)cc3O)c[nH]c2c1C the growth was -33.5% (active). In the case of CCCCCc1ccc(C)cc1OC(=O)CCl, the growth is reported as 109% (inactive). With COc1cc2ncnc(Oc3cccc(NC(=O)Nc4cc(C(C)(C)C(F)(F)F)on4)c3)c2cc1OC the growth was 31.4% (inactive). With COc1cc(Nc2ncc3c(n2)-c2ccc(Cl)cc2C(c2c(F)cccc2OC)=NC3)ccc1C(=O)O the growth was 78.4% (inactive). With CC[C@H](Nc1ncnc2nc[nH]c12)c1nc2cccc(F)c2c(=O)n1-c1ccccc1 the growth was 62.4% (inactive). For CN1CCN(CCOc2cc(OC3CCOCC3)c3c(Nc4c(Cl)ccc5c4OCO5)ncnc3c2)CC1, the growth was 43.8% (inactive). For Nc1nc(Nc2ccccc2)c(C=Nc2ccccc2)c(=O)[nH]1, the growth was 103% (inactive). CNC(=O)c1cc(Oc2cccc3nc(Nc4ccc(Oc5ccccc5)cc4)ccc23)ccn1 was tested, and the growth was 83.4% (inactive). For CN1CC[C@@H](c2c(O)cc(O)c3c(=O)cc(-c4ccccc4Cl)oc23)[C@@H]1CO, the growth was 10.7% (inactive). Cc1[nH]n(C(N)=S)c(=O)c1N=Nc1ccc(S(=O)(=O)Nc2ccncn2)cc1 was tested, and the growth was 83.7% (inactive). In the case of COCCN1CCN(Cc2ccc(-c3n[nH]c4c3C(=O)c3c(NC(=O)NN5CCOCC5)cccc3-4)cc2)CC1, the growth is reported as 4.89% (active). For CN(c1ncccc1CNc1nc(Nc2ccc3c(c2)CC(=O)N3)ncc1C(F)(F)F)S(C)(=O)=O, the growth was 11.2% (inactive). In the case of COc1cc(N2CCC(N3CCN(C)CC3)CC2)ccc1Nc1ncnc(Nc2ccccc2S(=O)(=O)C(C)C)n1, the growth is reported as 100% (inactive). In the case of O=C(COc1ccc(/C=C2\Cc3ccc(Cl)cc3C2=O)cc1)Nc1nccs1, the growth is reported as 118% (inactive). With O=C(c1ccc(/C=C/c2n[nH]c3ccccc23)cc1)N1CCNCC1 the growth was 39.6% (inactive). In the case of O=C(O)C1(Cc2cccc(Nc3nccs3)n2)CCC(Oc2cccc(Cl)c2F)CC1 (centres undefined), the growth is reported as 70.2% (inactive). In the case of Cc1cc(O)cc(-c2c(-c3ccnc(-c4cccnc4)c3)cnn2C)c1, the growth is reported as 70.4% (inactive). Cc1c(CN2CCN(C(=O)[C@H](C)O)CC2)sc2c(N3CCOCC3)nc(-c3cnc(N)nc3)nc12 was tested, and the growth was 8.38% (active). For CN1CCN(c2ccc(C(=O)Nc3n[nH]c4ccc(Cc5cc(F)cc(F)c5)cc34)c(NC3CCOCC3)c2)CC1, the growth was 19.7% (inactive). With C#Cc1cccc(Nc2ncnc3cc(OCCOC)c(OCCOC)cc23)c1 the growth was 35.8% (inactive). In the case of COc1ccc(Nc2ncccc2NC(=O)c2cn(Cc3cccc(Oc4ccccc4)c3)nn2)cc1, the growth is reported as 93.4% (inactive). For O=C1NC(=O)[C@@H](c2cn3c4c(cccc24)CCC3)[C@@H]1c1c[nH]c2ccccc12, the growth was 15% (inactive). For Cc1cc(-c2cc(O)ccc2Cl)cc2nnc(Nc3ccc(OCCN4CCCC4)cc3)nc12, the growth was -89.4% (active). With C=CCN(/C=C1/C(=O)O[C@H](COC)[C@@]2(C)C1=C(O)C(=O)C1=C2[C@H](OC(C)=O)C[C@]2(C)C(=O)CC[C@@H]12)CC=C the growth was 26.6% (inactive). In the case of CNC(=O)c1nn(C)c2c1C(C)(C)Cc1cnc(Nc3ccc(N4CCN(C)CC4)cc3)nc1-2, the growth is reported as 15.5% (inactive). For CC(C)Nc1cc(-c2c[nH]c(C(=O)N[C@H](CO)c3cccc(Cl)c3)c2)c(Cl)cn1, the growth was 57.4% (inactive). In the case of COc1ccc(Cc2cc(-c3ccccc3C)n[nH]c2=O)cc1, the growth is reported as 93.2% (inactive). CC(C)[C@@H]1CC[C@@H]2[C@@H]1[C@H](OC(=O)/C=C/c1ccccc1)[C@]1(C(C)C)C[C@@H](OC(=O)CO)[C@@]2(C)O1 was tested, and the growth was 86% (inactive). With Cc1ncc(-c2ccnc(Nc3ccc(S(C)(=O)=O)cc3)n2)n1C(C)C the growth was 4.62% (active). In the case of C/C=C/C=N/NC(=S)Nc1ccccc1, the growth is reported as 104% (inactive). With Cc1nn(-c2ccccc2)c2c1N=c1s/c(=C\c3cn(-c4ccccc4)nc3-c3ccc(Cl)cc3)c(=O)n1C(C)N2 (centres undefined) the growth was 59.7% (inactive). COc1cc2c(cc1OCCCN1Cc3ccc(OCCCCC(=O)N4CCC(CCN5CCCC5)CC4)cc3C1)N=C(N)C21CCCC1 was tested, and the growth was 95.2% (inactive).
